Results filed as inconclusive are left out. The source made the active and inactive calls. Calls follow the shape of the dose curve; as a rule, active = well fitted inhibition curve with a large enough effect; inconclusive = small, poorly fitted or top-dose-only effect; inactive = flat fitted curve, though single readings scatter.
Tests used:
[1] = qHTS profiling for inhibitors of Plasmodium falciparum proliferation (AID 504749);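 also: 0% = DMSO vehicle and full inhibition = artemisinin control; nearly all actives have a fitted effect of over 60% in size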; settings: P. falciparum in erythrocytes, SYBR Green DNA, 72 h
Outline: (§1)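 SYBR Green fluorescence of parasite DNA, read after lysis and overnight dark incubation, measured growth over 72 h in erythrocyte culture at 0.3% parasitemia and 2.5% hematocrit. Data normalised to DMSO and 0.29 uM artemisinin, with plate-drift correction.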

[2] = system: 3D7; assay: as above; settings: P. falciparum in erythrocytes, SYBR Green DNA, 72 h; series mostly up to 28.7 µM
Outline: as §1

[3] = system: 7G8; assay: as above; settings: P. falciparum in erythrocytes, SYBR Green DNA, 72 h; series mostly up to 28.7 µM
Outline: as §1

[4] = system: AA1029; assay: as above; settings: P. falciparum in erythrocytes, SYBR Green DNA, 72 h; series mostly up to 28.7 µM
Outline: as §1

[5] = system: AS120; assay: as above; settings: P. falciparum in erythrocytes, SYBR Green DNA, 72 h; series mostly up to 28.7 µM
Outline: as §1

[6] = system: ATS189; assay: as above; settings: P. falciparum in erythrocytes, SYBR Green DNA, 72 h; series mostly up to 28.7 µM
Outline: as §1

[7] = system: ATS95; assay: as above; settings: P. falciparum in erythrocytes, SYBR Green DNA, 72 h; series mostly up to 28.7 µM
Outline: as §1

[8] = at 28.7 µM (top of the series), parasite line A
[9] = at 28.7 µM (top of the series), parasite line B
[10] = at 12.8 µM (top of the series), parasite line A
[11] = at 12.8 µM (top of the series), parasite line B

CCc1nnc(NS(=O)(=O)c2ccc(N)cc2)s1
inactive: activity, negative = inhibition [1, 8] 10.2% | activity, negative = inhibition [1, 9] 10.5% | Potency [2] | Potency [3] | Potency [4] | Potency [5] | Potency [6] | Potency [7]

NS(=O)(=O)c1cc(-c2nn[nH]n2)c(NCc2cccs2)cc1Cl
inactive: activity, negative = inhibition [1, 8] 0.998% | activity, negative = inhibition [1, 9] 13.7% | Potency [2] | Potency [3] | Potency [4] | Potency [5] | Potency [6] | Potency [7]

CCN(CC)CCc1nc(-c2ccccc2)no1
inactive: activity, negative = inhibition [1, 10] -7.93% | activity, negative = inhibition [1, 11] -5.26% | Potency [2] | Potency [3] | Potency [4] | Potency [5] | Potency [6] | Potency [7]

CC(=O)Nc1ccc(C(=O)O)cc1
inactive: activity, negative = inhibition [1, 8] 7.84% | activity, negative = inhibition [1, 9] 3.26% | Potency [2] | Potency [3] | Potency [4] | Potency [5] | Potency [6] | Potency [7]

Cc1ccc(S(=O)(=O)NC(=O)NC2CCCCC2)cc1
inactive: activity, negative = inhibition [1, 8] -9.84% | activity, negative = inhibition [1, 9] 5.26% | Potency [2] | Potency [3] | Potency [4] | Potency [5] | Potency [6] | Potency [7]

COc1cc(C(=O)NCCCCCC(=O)O)cc(OC)c1OC
inactive: activity, negative = inhibition [1, 8] 8.13% | activity, negative = inhibition [1, 9] 13.6% | Potency [2] | Potency [3] | Potency [4] | Potency [5] | Potency [6] | Potency [7]

CN1CCN(C(=O)C2CCCCC2)CC1
inactive: activity, negative = inhibition [1, 8] 0.439% | activity, negative = inhibition [1, 9] -13.4% | Potency [2] | Potency [3] | Potency [4] | Potency [5] | Potency [6] | Potency [7]

Nc1ccncc1N
inactive: activity, negative = inhibition [1, 8] 9.9% | activity, negative = inhibition [1, 9] 5.99% | Potency [2] | Potency [3] | Potency [4] | Potency [5] | Potency [6] | Potency [7]

CC1CC(OC(=O)c2ccccc2O)CC(C)(C)C1 (centres undefined)
inactive: activity, negative = inhibition [1, 8] -5.75% | activity, negative = inhibition [1, 9] 14.6% | Potency [2] | Potency [3] | Potency [4] | Potency [5] | Potency [6] | Potency [7]

C=CCSCC1Nc2cc(Cl)c(S(N)(=O)=O)cc2S(=O)(=O)N1 (centres undefined)
inactive: activity, negative = inhibition [1, 8] 8.77% | activity, negative = inhibition [1, 9] 13.6% | Potency [2] | Potency [3] | Potency [4] | Potency [5] | Potency [6] | Potency [7]

CC(=O)Nc1cccc(O)c1
inactive: activity, negative = inhibition [1, 8] 7.02% | activity, negative = inhibition [1, 9] 9.95% | Potency [2] | Potency [3] | Potency [4] | Potency [5] | Potency [6] | Potency [7]

CC(C)(C)C(=O)OCOC(=O)[C@@H]1N2C(=O)[C@@H](NC(=O)[C@H](N)c3ccccc3)[C@H]2SC1(C)C
inactive: activity, negative = inhibition [1, 10] -1.26% | activity, negative = inhibition [1, 11] -15.3% | Potency [2] | Potency [3] | Potency [4] | Potency [5] | Potency [6] | Potency [7]

CCCC(O)C(CC)CO (centres undefined)
inactive: activity, negative = inhibition [1, 8] 12.2% | activity, negative = inhibition [1, 9] 6.77% | Potency [2] | Potency [3] | Potency [4] | Potency [5] | Potency [6] | Potency [7]

CC(=O)Nc1ccc(OCCOCCOc2ccc(NC(C)=O)cc2)cc1
inactive: activity, negative = inhibition [1, 8] 6.75% | activity, negative = inhibition [1, 9] 13% | Potency [2] | Potency [3] | Potency [4] | Potency [5] | Potency [6] | Potency [7]

O=C(O)Cc1ccc(CCNS(=O)(=O)c2ccc(Cl)cc2)cc1
inactive: activity, negative = inhibition [1, 8] 5.99% | activity, negative = inhibition [1, 9] -5.95% | Potency [2] | Potency [3] | Potency [4] | Potency [5] | Potency [6] | Potency [7]

Cn1c([N+](=O)[O-])cnc1COC(N)=O
inactive: activity, negative = inhibition [1, 8] 5.14% | activity, negative = inhibition [1, 9] 3.75% | Potency [2] | Potency [3] | Potency [4] | Potency [5] | Potency [6] | Potency [7]

Cc1c(C)c2c(c(C)c1OC(=O)c1cccnc1)CC[C@@](C)(CCC[C@H](C)CCC[C@H](C)CCCC(C)C)O2
inactive: activity, negative = inhibition [1, 8] -3.82% | activity, negative = inhibition [1, 9] -2.45% | Potency [2] | Potency [3] | Potency [4] | Potency [5] | Potency [6] | Potency [7]

CN1CCCN=C1COC(=O)C(O)(c1ccccc1)C1CCCCC1 (centres undefined)
inactive: activity, negative = inhibition [1, 8] 2.78% | activity, negative = inhibition [1, 9] -4.74% | Potency [2] | Potency [3] | Potency [4] | Potency [5] | Potency [6] | Potency [7]

NC(N)=NCCN1CCCCCCC1
inactive: activity, negative = inhibition [1, 10] 4.56% | activity, negative = inhibition [1, 11] 10.2% | Potency [2] | Potency [3] | Potency [4] | Potency [5] | Potency [6] | Potency [7]

O=S1(=O)OC(c2ccc(O)cc2)(c2ccc(O)cc2)c2ccccc21
inactive: activity, negative = inhibition [1, 8] -0.266% | activity, negative = inhibition [1, 9] 7% | Potency [2] | Potency [3] | Potency [4] | Potency [5] | Potency [6] | Potency [7]

CNc1c2c(nn1C)CCCC2
inactive: activity, negative = inhibition [1, 8] 6.6% | activity, negative = inhibition [1, 9] 23% | Potency [2] | Potency [3] | Potency [4] | Potency [5] | Potency [6] | Potency [7]

CCCOC(=O)c1ccc(N)cc1
inactive: activity, negative = inhibition [1, 8] -0.392% | activity, negative = inhibition [1, 9] 6.95% | Potency [2] | Potency [3] | Potency [4] | Potency [5] | Potency [6] | Potency [7]

CC(N)CCCC(C)(C)O (centres undefined)
inactive: activity, negative = inhibition [1, 8] 12.5% | activity, negative = inhibition [1, 9] -7.47% | Potency [2] | Potency [3] | Potency [4] | Potency [5] | Potency [6] | Potency [7]

— PubChem BioAssay (NCATS)
